EP2 antag – inhibitors of human EP2 prostaglandin E2 receptor; 260,000 tested, 0.52% active; inhibition, % at 25 µM; C6 glioma cells expressing human EP2, cAMP TR-FRET; cells stimulated with saturating PGE2;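 active = percent inhibition above 40 after rounding to a whole number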;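 note: rat C6 glioma host cells with rolipram phosphodiesterase inhibitor present; the protocol text gives 20 µM as final concentration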
Target sequence (P43116 whole entry, looked up): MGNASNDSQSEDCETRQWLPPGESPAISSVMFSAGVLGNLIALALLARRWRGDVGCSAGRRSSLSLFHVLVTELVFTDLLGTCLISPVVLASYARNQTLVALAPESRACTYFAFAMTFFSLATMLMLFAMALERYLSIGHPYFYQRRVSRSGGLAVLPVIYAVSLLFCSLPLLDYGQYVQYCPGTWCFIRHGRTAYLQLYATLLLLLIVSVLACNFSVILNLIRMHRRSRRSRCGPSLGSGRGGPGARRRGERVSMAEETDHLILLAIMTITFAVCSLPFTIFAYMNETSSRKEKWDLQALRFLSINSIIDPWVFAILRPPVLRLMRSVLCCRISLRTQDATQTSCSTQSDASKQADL
S1P4 antagonist – blocks the human S1P4 receptor; 220,000 tested, 0.26% active; O95977; inhibition, % at 4.98 µM; S1P4-expressing cells, antagonist mode, reporter read-out; in the data active = inhibition above about 29%;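 note: 0% = wells stimulated with agonist and 100% = vehicle wells without agonist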
Pf gametocyte – P. falciparum stage V gametocyte viability inhibition | P. falciparum stage V gametocytes, ATP luminescence, 24 h | inhibition, % at 10.9 µM | 150,000 tested, 0.065% active;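 active = inhibition above the mean plus 3 SD of compounds within the control limits, set per campaign, cut at about 38% in these data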;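 note: 0% = DMSO wells and 100% = medium only without gametocytes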
S1P3 antagonist – antagonists of human S1P3 receptor | inhibition, % at 4.98 µM | AID 485 | Q99500 | 170,000 tested, 0.27% active | CHO S1P3 NFAT-BLA reporter, FRET fluorescence, antagonist mode;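 active = inhibition above the plate cutoff, the mean inhibition of test wells on that plate plus 3 SD, cut at about 28% in these data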;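 note: cells challenged with S1P at its EC80 of 0.8 µM; blue over green emission ratio from cleaved BLA substrate after 4 h stimulation; 0% = S1P-stimulated wells and 100% = unstimulated DMSO-only wells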
S1P4 agonist – agonists of human S1P4 receptor; 220,000 tested, 0.35% active; S1P4-expressing cell line, agonist reporter assay; O95977; activation, % at 4.98 µM; AID 1509; in the data active = activation above about 11%;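 note: 0% = DMSO vehicle and 100% = reference agonist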
EP2 modulator – modulators of human EP2 prostaglandin E2 receptor. P43116. EP2-expressing cells, cAMP HTRF FRET, PGE2 co-stimulation. induction, % at 25 µM. 260,000 tested, 0.83% active. AID 940;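 active = compounds whose cAMP rise, as percent of the full-agonist control response, exceeds 60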;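 note: rat C6 glioma line stably carrying human EP2 under a CMV promoter; the protocol text gives 20 µM as final concentration; 100% = response of wells given 1 µM PGE2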
EP2 confirm – EP2 receptor cAMP induction, counter-screens negative. shares compounds with EP2 modulator. C6 glioma EP2 cells, cAMP HTRF induction; plus low (about EC15) PGE2 agonist. calls only at 20 µM (by protocol). 1,300 tested, 47% active;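 active = cAMP induction above 50% in the main assay while under 30% in all four parallel counter assays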;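 note: rat C6 glioma cells stably expressing human EP2 receptor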
An asterisk follows results filed as active; i = inactive; · = no result given; + = active, no number; ! = repeats disagree. Sampled rows, rich in hits. Any-hit rate of the full collection: about 1.9%.

SMILES | EP2 antag | S1P4 antagonist | Pf gametocyte | S1P3 antagonist | S1P4 agonist | EP2 modulator | EP2 confirm
CCCc1c(C)c2cc(Cl)c(O)cc2oc1=O | 23 | · | · | · | · | -39 | ·
COC(=O)c1cc2ccsc2n1Cc1ccccc1F | 11 | -1 | -18 | 5 | 1 | 71* | +
Nc1cc(Cl)ccc1Oc1ccc(Cl)cc1 | 0 | -12 | 0 | · | 2 | 66* | i
COc1ccc(OC(=O)c2ccncc2)cc1 | 7 | 11 | · | 8 | -1 | 19 | ·
COc1ccccc1OCC(=O)Nc1ccc(-c2nnc(-c3ccco3)o2)cc1 | 5 | -5 | 0 | -6 | 2 | 5 | ·
Cc1noc(C)c1C(=O)N[C@@H](C)Cn1nnc2ccccc21 | 4 | · | · | · | · | -12 | ·
O=C(Nc1ccccc1N1CCCCC1)c1ncoc1-c1cccc(F)c1 | 4 | 7 | -16 | -16 | 1 | 43 | ·
Cc1cc(C)c(C#N)c(Oc2ccccc2Br)n1 | 10 | -13 | 22 | -1 | 2 | 70* | i
COc1ccc2cc(C#N)c(SCC(=O)NC(C)(C)C)nc2c1 | 14 | · | · | · | · | 40 | ·
Cc1nc(Nc2nc3ccccc3o2)nc(-c2ccccc2)c1C#N | 5 | · | · | · | · | 8 | ·
Cc1cc2ccccc2n2c(SCC(=O)Nc3nc(C(C)(C)C)cs3)nnc12 | 11 | · | · | · | · | 22 | ·
COc1ccc(S(=O)(=O)N2CCC(C(=O)Nc3cccc(C)c3)CC2)cc1C | 9 | · | · | · | · | -52 | ·
N#Cc1c(NC(=O)CSc2n[nH]c(Cc3ccccc3)n2)oc(-c2ccccc2)c1-c1ccccc1 | 6 | -1 | 4 | -18 | 0 | 77* | i
COc1ccc(OC)c(C(=O)CSc2nnc(Cc3cccs3)n2CCc2ccccc2)c1 | 0 | -10 | · | · | 0 | 66* | +
CCOC(=O)c1c(NC(=O)CSc2nnnn2CC)sc(C)c1C | 18 | 2 | 7 | 6 | 2 | 60 | i
CC1CCN(c2nc3c(c(=O)[nH]c(=O)n3C)n2CC(C)CSc2nnnn2-c2ccccc2)CC1 (stereo not drawn) | 10 | -13 | 17 | 10 | 1 | 68* | i
CCCn1c(SCC(=O)Nc2sc(C)c(C)c2C(=O)OCC)nc2c1c(=O)n(C)c(=O)n2C | 11 | -11 | 0 | -28 | 3 | 52 | i
COc1cc(C(c2nnnn2Cc2ccco2)N2CCN(c3ccccc3)CC2)cc(OC)c1OC (stereo not drawn) | 7 | · | · | · | · | 17 | ·
COC(=O)[C@@H]1CN(C(=O)c2n[nH]c3c2CCC3)C[C@H]1c1ccc(OC)cc1 | · | · | · | · | · | 10 | ·
CCn1nc(C)c(CCC(=O)N[C@H](C)Cn2nnc3ccccc32)c1C | 6 | · | · | · | · | -16 | ·
NC(=O)c1sc2nc(N3CCCCC3)c3c(c2c1N)CCCC3 | 8 | -14 | -4 | 3 | 0 | 76* | +
CN(C)CCCN1CC23C=CC(O2)C(C(=O)O)C3C1=O (stereo not drawn) | 21 | · | · | · | · | -13 | ·
COc1ccc(C(=O)NCC(=O)n2nc(C)cc2C)cc1OC | 8 | -14 | · | · | -1 | 66* | i
C=CCNC(=S)NNc1nc(Nc2ccccc2)nc(N2CCCCC2)n1 | 11 | 5 | 3 | 7 | -1 | 74* | i
NC(=O)C1CCN(C(=O)CSc2nccc(-c3ccc(Cl)cc3)n2)CC1 | 8 | · | · | · | · | -22 | ·
SMILES | EP2 antag | S1P4 antagonist | Pf gametocyte | S1P3 antagonist | S1P4 agonist | EP2 modulator | EP2 confirm
CC(C)Cc1nc(N2CCCCC2)c(C#N)c2c1CCC2 | 17 | -9 | · | · | 4 | 89* | i
CSc1nc(Oc2ccc(F)cc2)c2ccccc2n1 | 12 | -7 | · | · | 0 | 68* | +
CC1(C)CC2CC(C)(CN2C(=O)c2cc3nc(-c4ccco4)cc(C(F)(F)F)n3n2)C1 (stereo not drawn) | 14 | · | · | · | · | -40 | ·
O=C(c1ccc(F)cc1F)N1CCC(O)(c2ccccn2)CC1 | · | · | · | · | · | -22 | ·
Cc1ccc(-c2nnn(CC(=O)N(Cc3cccs3)C(C(=O)NC3CCCC3)c3ccncc3)n2)cc1 (stereo not drawn) | 18 | 2 | · | · | -1 | 72* | i
CCOC(=O)Nc1sc2c(c1C(=O)OCC)CCC2 | 4 | -16 | -34 | · | 1 | 74* | i
CN(CC(=O)Nc1ccccc1-c1ccccc1)Cc1ccccc1Cl | 4 | -12 | -17 | -1 | 2 | 71* | +
COc1c(O)cc2oc3cc(O)c(CC=C(C)C)c(O)c3c(=O)c2c1CC=C(C)C | 16 | · | · | · | · | 51 | i
O=c1c2ccccc2c(-c2ccccc2)nn1-c1ccc(Cl)c(Cl)c1 | 7 | -13 | 19 | · | 1 | 70* | i
O=C(Nc1cc2nn(-c3ccccc3)nc2cc1Cl)c1ccco1 | 9 | -8 | 12 | -13 | 1 | 9 | ·
C=CCc1cccc(/C=N/c2nc3ccccc3n2CC)c1O | 2 | -1 | · | 0 | 3 | 84* | i
N[C@@H](CCC(=O)N[C@H](CSN=O)C(=O)NCC(=O)O)C(=O)O | 17 | · | · | · | · | 10 | ·
O=C(c1ccco1)N(Cc1cccc([N+](=O)[O-])c1)c1ccc(Br)cc1 | 2 | -3 | 1 | 1 | -1 | 66* | +
COC(=O)c1cc2ccsc2n1Cc1cccc(F)c1 | 8 | -15 | -20 | -2 | 2 | 67* | +
CCCC(=O)C1=C(O)C(C(=O)OC)C(C)(C)CC1=Nc1cccc2ccccc12 (stereo not drawn) | 12 | -16 | · | · | 1 | 78* | +
O=C(NCc1ccco1)c1ccc(Cn2c(=O)c3ccccc3n(Cc3ccc(Cl)cc3)c2=O)cc1 | 13 | 5 | · | · | -1 | 21 | ·
O=C(Nc1nc(-c2cccs2)c(-c2ccccc2)s1)c1ccco1 | 5 | -14 | · | -8 | 0 | 73* | +
CCCCOc1cc(C)nc(NCc2ccccc2)n1 | 11 | -2 | · | -36 | 0 | 78* | +
CC(C)(C)n1nnnc1C(c1ccncc1)N(Cc1ccccc1)Cc1ccco1 (stereo not drawn) | 25 | 5 | · | · | 2 | 71* | i
CCn1c2ccc(OC)cc2c2nc3ccccc3nc21 | 5 | -24 | · | · | 0 | 56 | i
COc1ccc(C)cc1NC(=O)CSc1nc2sc3c(c2c(=O)[nH]1)CCCC3 | 35 | · | · | · | · | -71 | ·
COC(=O)C1=CN(CC2CCCO2)C=C(C(=O)OC)C1c1ccsc1 (stereo not drawn) | 11 | -15 | 16 | 2 | 4 | 25 | ·
COc1ccc(/C=N/NC(=O)c2cc(C34CC5CC(CC(C5)C3)C4)[nH]n2)cc1OC | 1 | -1 | -1 | -8 | -1 | -15 | ·
CC(Sc1nc2ccccc2n1C)C(=O)NC(c1ccccc1)c1ccccc1 (stereo not drawn) | 4 | -4 | 3 | · | 0 | 72* | +
CN1Cc2cccc(C(=O)N3CCC(C(=O)c4nc5ccccc5s4)CC3)c2C1=O | · | · | · | · | · | -24 | ·
O=C(Nc1cccc(Cl)c1N1CCCCC1)c1ccc2c(c1)OCCO2 | 5 | -17 | · | 7 | -2 | 74* | i
Oc1ccccc1C=NCCN=Cc1ccccc1O | 10 | -10 | -4 | 2 | 1 | 33 | ·

Screening data as filed in PubChem BioAssay.
